Laboratory results published in PubChem BioAssay (NCI).
The panel holds about 79,000 compounds, 15% with a hit somewhere; the sample as a whole holds those more often. Active and inactive are the calls of the source. No stated cut-off is given here; in the data, active means growth inhibition above about 70%; inactive means the rest.

What was measured:
[1] = NCI Yeast Anticancer Drug Screen. Data for the rad52 strain (AID 147);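 further: 0% = growth of vehicle-treated control cultures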; conditions: S. cerevisiae rad52 mutant growth inhibition, hits give high values
How it was run: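 Vehicle-treated cultures served as the reference for growth inhibition of compound-exposed yeast bearing a DNA repair mutation.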

[2] = NCI Yeast Anticancer Drug Screen. Data for the wt1 strain (AID 149);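 further: 0% = growth of vehicle-treated wt1 cultures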; conditions: S. cerevisiae wt1 strain (SPY 50644) growth inhibition, hits give high values
How it was run: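 wt1 yeast, compound-treated; % growth inhibition vs vehicle control.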

[3] = NCI Yeast Anticancer Drug Screen. Data for the rad50EPP+ strain (AID 151);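 further: 0% = growth of vehicle-treated control cultures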; conditions: S. cerevisiae rad50 mutant strain, hits give high values
How it was run: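 In this screen, rad50EPP+ yeast were exposed to compounds. Growth inhibition was scored against vehicle-treated controls.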

[4] = NCI Yeast Anticancer Drug Screen. Data for the mgt1 strain (AID 153); conditions: S. cerevisiae mgt1 mutant growth inhibition, hits give high values
How it was run: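 mgt1 strain exposed; growth vs vehicle control recorded as inhibition.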

[5] = NCI Yeast Anticancer Drug Screen. Data for the rad50 strain (AID 155);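 further: 0% = growth of vehicle-only cultures of the same strain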; conditions: S. cerevisiae rad50 strain growth inhibition, hits give high values
How it was run: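 Genetically altered yeast (DNA repair pathway); compound treatment; growth inhibition vs vehicle ctrl.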

[6] = NCI Yeast Anticancer Drug Screen. Data for the mec2-1 strain (AID 157); conditions: S. cerevisiae mec2-1 strain, hits give high values
How it was run: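 Vehicle-treated cultures served as reference for growth inhibition of compound-exposed mec2-1 yeast.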

[7] = NCI Yeast Anticancer Drug Screen. Data for the rad14 strain (AID 159);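 further: 0% = growth of vehicle-treated control cultures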; conditions: S. cerevisiae rad14 strain growth inhibition, hits give high values
How it was run: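 Test compounds were applied to a repair-deficient yeast strain. Its growth was then compared with that of cultures given vehicle alone, and inhibition was expressed relative to those controls.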

[8] = NCI Yeast Anticancer Drug Screen. Data for the sgs1 mgt1 strain (AID 161);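 further: 0% = growth of cultures given vehicle only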; conditions: S. cerevisiae sgs1 mgt1 strain, hits give high values
How it was run: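 Genetically altered yeast, compound exposure, growth inhibition relative to vehicle.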

[9] = NCI Yeast Anticancer Drug Screen. Data for the CLN2oe strain (AID 163);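 further: 0% = growth of vehicle-only control cultures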; conditions: S. cerevisiae CLN2oe strain, hits give high values
How it was run: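 Inhibition relative to vehicle-treated yeast is reported. Cells: strain with genetic alteration in cell-cycle control, grown with compound.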

[10] = NCI Yeast Anticancer Drug Screen. Data for the cln2 rad14 strain (AID 165);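 further: 0% = growth equal to vehicle treated cultures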; conditions: S. cerevisiae cln2 rad14 strain, hits give high values
How it was run: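 Each compound was tested on cln2 rad14 yeast. Inhibition of growth was calculated against vehicle-exposed controls.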

[11] = NCI Yeast Anticancer Drug Screen. Data for the bub3 strain (AID 167); conditions: S. cerevisiae bub3 mutant strain, hits give high values
How it was run: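 Yeast carrying a defined mutation is treated with each compound, and growth is compared with that of vehicle-exposed cells to give inhibition.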

[12] = NCI Yeast Anticancer Drug Screen. Data for the wt2 strain (AID 169);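 further: 0% = growth of vehicle-treated yeast cultures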; conditions: S. cerevisiae wt2 strain growth inhibition, hits give high values
How it was run: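 Inhibition of yeast growth was determined after compound treatment, normalised to controls receiving only vehicle.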

[13] = NCI Yeast Anticancer Drug Screen. Data for the mlh1 strain (AID 171);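 further: 0% = growth of vehicle-treated control cultures of the same strain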; conditions: S. cerevisiae mlh1 strain growth inhibition, hits give high values
How it was run: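 Vehicle-normalised growth inhibition of a repair- or checkpoint-altered yeast strain following compound treatment.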

[14] = NCI Yeast Anticancer Drug Screen. Data for the sgs1 strain (AID 173);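 further: 0% = growth of vehicle-only control cultures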; conditions: S. cerevisiae sgs1 mutant, hits give high values
How it was run: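 Screen format: yeast with repair or checkpoint alterations, compound exposure, growth read relative to vehicle.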

[15] = NCI Yeast Anticancer Drug Screen. Data for the rad18 strain (AID 177); conditions: S. cerevisiae rad18 mutant growth inhibition, hits give high values
How it was run: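 Test articles were incubated with altered yeast defective in DNA damage repair. Results are given as inhibition of growth versus vehicle.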

[16] = NCI Yeast Anticancer Drug Screen. Data for the mlh1 rad18 strain (AID 175); conditions: S. cerevisiae mlh1 rad18 strain growth inhibition, hits give high values
How it was run: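 Vehicle-treated cultures served as the reference for growth inhibition in a yeast strain carrying DNA damage repair alterations exposed to each compound.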

[17] = at 5.0 µM (retest, dose inferred, filed as 0.5)
[18] = at 50.0 µM (retest, dose inferred, filed as 5.0)

Measured: growth inhibition

O=Cc1ccc2c(c1)C(=O)c1ccccc1C2=O
active: [1]; at 33.0 µM 79% | [1]; at 100.0 µM 92% | [3]; at 33.0 µM 73% | [3]; at 100.0 µM 83% | [5]; at 33.0 µM 80% | [5]; at 50.0 µM 77.6% | [5]; at 100.0 µM 91% | [13]; at 100.0 µM 82% | [15]; at 100.0 µM 81%
inactive: [1]; at 1.2 µM 4% | [1]; at 3.7 µM 11% | [1]; at 11.0 µM 33% | [2]; at 1.2 µM 1% | [2]; at 3.7 µM -1% | [2]; at 11.0 µM 7% | [2]; at 33.0 µM 18% | [2]; at 100.0 µM 31% | [3]; at 1.2 µM 0% | [3]; at 3.7 µM 5% | [3]; at 11.0 µM 33% | [4]; at 1.2 µM 0% | [4]; at 3.7 µM 9% | [4]; at 11.0 µM 9% | [4]; at 33.0 µM 33% | [4]; at 100.0 µM 55% | [5]; at 1.2 µM 2% | [5]; at 3.7 µM 16% | [5]; [17] -11% | [5]; at 11.0 µM 44% | [5]; [18] 57% | [6]; at 1.2 µM 0% | [6]; at 3.7 µM 7% | [6]; [17] 6% | [6]; at 11.0 µM 12% | [6]; at 33.0 µM 21% | [6]; [18] 21% | [6]; at 50.0 µM 30.8% | [6]; at 100.0 µM 34% | [7]; at 1.2 µM 0% | [7]; at 3.7 µM -3% | [7]; at 11.0 µM 10% | [7]; at 33.0 µM 23% | [7]; at 100.0 µM 37% | [8]; [17] 5% | [8]; [18] 8% | [8]; at 50.0 µM 39.5% | [9]; at 1.2 µM -3% | [9]; at 3.7 µM -1% | [9]; at 11.0 µM 13% | [9]; at 33.0 µM 25% | [9]; at 100.0 µM 22% | [10]; [17] -21% | [10]; [18] 16% | [10]; at 50.0 µM 35.9% | [11]; at 1.2 µM -1% | [11]; at 3.7 µM -7% | [11]; [17] -3% | [11]; at 11.0 µM 8% | [11]; at 33.0 µM 9% | [11]; [18] 8% | [11]; at 50.0 µM 36.6% | [11]; at 100.0 µM 7% | [12]; at 1.2 µM 0% | [12]; at 3.7 µM 4% | [12]; at 11.0 µM 14% | [12]; at 33.0 µM 32% | [12]; at 100.0 µM 51% | [13]; at 1.2 µM 2% | [13]; at 3.7 µM 1% | [13]; at 11.0 µM 10% | [13]; at 33.0 µM 44% | [14]; at 1.2 µM -3% | [14]; at 3.7 µM -3% | [14]; at 11.0 µM 8% | [14]; at 33.0 µM 38% | [14]; at 100.0 µM 56% | [15]; at 1.2 µM -1% | [15]; at 3.7 µM 0% | [15]; at 11.0 µM 14% | [15]; at 33.0 µM 61%

Cc1cc(C(C)(C)C)c(OCCCN2CCOCC2)c(C(C)(C)C)c1
inactive: [1]; at 1.2 µM -5% | [1]; at 3.7 µM -9% | [1]; at 11.0 µM -14% | [1]; at 33.0 µM -3% | [2]; at 1.2 µM -1% | [2]; at 3.7 µM 0% | [2]; at 11.0 µM -3% | [2]; at 33.0 µM -7% | [2]; at 100.0 µM 62% | [3]; at 1.2 µM 0% | [3]; at 3.7 µM 3% | [3]; at 11.0 µM 3% | [3]; at 33.0 µM 19% | [3]; at 100.0 µM 47% | [4]; at 1.2 µM 0% | [4]; at 3.7 µM -4% | [4]; at 11.0 µM -9% | [4]; at 33.0 µM 4% | [5]; at 1.2 µM -1% | [5]; at 3.7 µM -6% | [5]; [17] 5% | [5]; at 11.0 µM 5% | [5]; at 33.0 µM 8% | [5]; [18] 50% | [6]; at 1.2 µM -1% | [6]; at 3.7 µM -5% | [6]; [17] -2% | [6]; at 11.0 µM -8% | [6]; at 33.0 µM -4% | [6]; [18] 12% | [6]; at 50.0 µM 59.5% | [7]; at 1.2 µM -2% | [7]; at 3.7 µM -1% | [7]; at 11.0 µM -5% | [7]; at 33.0 µM 15% | [8]; [17] 2% | [8]; [18] -10% | [9]; at 1.2 µM -5% | [9]; at 3.7 µM -4% | [9]; at 11.0 µM -15% | [9]; at 33.0 µM -17% | [10]; [17] -21% | [10]; [18] -81% | [10]; at 50.0 µM 24.3% | [11]; at 1.2 µM -5% | [11]; at 3.7 µM -1% | [11]; [17] -15% | [11]; at 11.0 µM -32% | [11]; at 33.0 µM 6% | [11]; [18] -10% | [12]; at 1.2 µM -2% | [12]; at 3.7 µM -3% | [12]; at 11.0 µM -8% | [12]; at 33.0 µM 9% | [13]; at 1.2 µM 3% | [13]; at 3.7 µM 2% | [13]; at 11.0 µM -3% | [13]; at 33.0 µM -16% | [14]; at 1.2 µM 0% | [14]; at 3.7 µM 0% | [14]; at 11.0 µM 0% | [14]; at 33.0 µM 25% | [16]; [17] -7% | [16]; [18] 48% | [15]; at 1.2 µM -1% | [15]; at 3.7 µM -7% | [15]; at 11.0 µM -19% | [15]; at 33.0 µM -9%
active: [1]; at 100.0 µM 96% | [4]; at 100.0 µM 99% | [5]; at 50.0 µM 75.5% | [5]; at 100.0 µM 94% | [6]; at 100.0 µM 98% | [7]; at 100.0 µM 99% | [8]; at 50.0 µM 82.2% | [9]; at 100.0 µM 97% | [11]; at 50.0 µM 75.5% | [11]; at 100.0 µM 94% | [12]; at 100.0 µM 98% | [13]; at 100.0 µM 97% | [14]; at 100.0 µM 98% | [16]; at 50.0 µM 83.8% | [15]; at 100.0 µM 98%
